The supplement of paper PMC6555819

system: LXRa:RXRa (NR concentration 270 nM, RXRa partner concentration 90 nM); assay: PBM binding z-score (relative to random genomic background probes); higher = stronger binding; sequences stand for … in GC…GCGATTGACAGCGTAGAATGAAGG
Method in brief: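 Binding z-scores were set against random background probes. The data came from custom Agilent 4×180K protein-binding microarrays carrying double-stranded probes with 34-nt variable regions, incubated 1 h with ligand-free nuclear receptor dimers. Partner-specific antibodies detected binding, and scanned fluorescence was regression-normalized.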

Sequence | PBM binding z-score
TCAGACAGGTGAAGCTAACTCAGGTACGCAGTCG | 0.31
TAGCCTTGGTCATGCGGGCCAGTATAGTGTCGGC | -1.14
GTACCAAGGTGAATAGGTCGTTAATGAGTAGGCG | 0.484
GCTTGTAGATCAACGTTAAGAAAGACTAAGCTAA | -0.395
TCTTGTAGATCAAAGGGTAAGAAAGCCGAAGCCT | 0.4
GCTGATAGGTCAACTGATGGTCAGCTAAAGCTCG | 4.76
CATACAGGGTCAGCTAGGGCAGAGTAGGGACGGC | 3.1
AGTCAAAGTTCAGGACGATGTAACGTAAAGCACG | 3.59
TCTAGTTGGTCACGGTGGTCACACACGACGGGTA | 0.249
CCGACTGGGGCAAGGTTGCCATAACGCACAGCCA | -0.375
CCTAGCGGGCCAGGGTCACTCAAGCATTTCGCTT | 1.7
AGAATGAGGTTGTACGTAGATCAGGGAAGAAAGT | 0.156
AGAATGAGGTTATACGTACATCAGGGAAGAAAGT | 2.05
TGGAGTAGGTTAGGGGCATTCAGAATGGCGTCGA | 0.934
CCTACTGGGCCATTCAGAGGCCATTGATCATATG | -0.261
ATATGTAGGTTACGGGTCATTCAGGTTGGTTCGC | 3.96
TCGAGTAGGTTAGGGGTATTCAGAATGGCGTCGA | 0.298
CCTAGTTCGTCAAGGTCACACACGCTATAGGTAC | 3.92
TCTTTTAGTTGATTAGGGCAACCGAAACAGCGGA | 0.955
GCTAGCAGGGCATTTGGGTCACTCAATGACGGGC | 0.383

Sequence | PBM binding z-score
TGAATGAGGTTATAAGATCGGGGAACGTTGCAAA | 1.27
CGTCCCAGGTCAGAGAGGTCAGTGAATGCCGAGT | 4.12
CAAACTAGGGCAAAGGTCAAAGTCGAGCCAACCA | 6.32
CGAACTAGGTCATTGACGGGACAGTGAATAGTAA | 2.52
TCTTGTAGATCAACAGGCGGTTAAGAAAGATCGA | 0.174
ACTATTAGGTGACTTAGGGCAACCGATACGACGC | 0.424
TCTGCTACGTCAGTTGGTCAGCTAACGAGCTGCC | -0.859
CTCGAAAGGTCGTGCTCAAGTGAGTATACCAAAC | 3.95
TAGCCTAGGTCATTCAGGGGCCAGGATAGAAAGC | 3.81
CCTCGGAGGACAACAGGAGGTGAGAGCTGCCAGA | -0.357
ACAGACAGGTGAGTGAAGGTAATTCAGCTGGACG | 0.102
CTACCAAGGTGAACAAGCTCGTTGATTACTATTC | 0.121
TAGCCTAGGTAATGCGGGCCAGTATAGTGTCGGC | -1.07
CCTCGGAGGACAAAAGGAGGTCAGAGCTGCCAGA | 2.12
GCTTGTAGAGCAAGGTTAAGAAAGACTAAGCTAA | 0.442
TCATATAGGTAAAAGGAGAAAGTCGGTGTGGTAA | 0.966
TCTAGCAGGCCAGAGGTTCACTCAAGAGGTACGG | -0.361
TCGAGTAGGTTCGGGGCATTCAGAATGGCGTCGA | -0.318
TCTATTAGTTGATTAGGGCAACCTAAACAGCGGA | 0.704
ATACCAAAGTGATCGTGAGGTCGTTGATACTAAC | 0.707
